Experiment [1] addresses Cytochrome P450 2D6 (Homo sapiens) (UniProt P10635). In words: qHTS Assay for Inhibitors and Substrates of Cytochrome P450 2D6 (AID 891). Further: potency means the concentration at half of the fitted maximal effect; nearly all actives have a fitted effect of over 60% in size. Particulars: recombinant CYP2D6, luciferin-ME EGE luminescence; series mostly up to 57.1 µM. In short, it runs like this: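 Luminescent read-out of luciferin formed by 5 nM human CYP2D6 demethylating 30 uM Luciferin-ME EGE (Km level) over 60 min at room temperature after NADPH regeneration addition. Data normalized to full inhibition by 1.43 uM quinidine.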

Experiment [2] concerns the target Rap guanine nucleotide exchange factor 3 (Homo sapiens) (UniProt O95398). In words: Confirmatory qHTS for antagonist of cAMP-regulated guanine nucleotide exchange factor 3 (EPAC1) (AID 1645880). Further: nearly all actives have a fitted effect of over 55% in size. Particulars: EPAC1 Rap1B-BODIPY-GDP exchange, fluorescence; series mostly up to 115 µM. In short, it runs like this:
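Released BODIPY-GDP fluoresces less than Rap1-bound BODIPY-GDP; the signal is followed at 480/540 nm at 5-min intervals over 30 min, after 5 min at room temperature. Reactions contain 100 nM EPAC1, 250 nM RAP1B-BODIPY-GDP and 50 uM GDP; results are normalized to ATA and DMSO.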
Background: Quantitative high-throughput screening tests each substance at several concentrations.

Experiment [3] addresses Cytochrome P450 2C9 (Homo sapiens) (UniProt P11712). In words: qHTS Assay for Inhibitors and Substrates of Cytochrome P450 2C9 (AID 883). Further: potency means the concentration at half of the fitted maximal effect; nearly all actives have a fitted effect of over 60% in size. The settings on record: recombinant CYP2C9, luciferin-H luminescence, 60 min; series mostly up to 57.1 µM. In outline:
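A luminogenic readout tracked human CYP2C9 (10nM) converting deoxyluciferin (100uM, at KM) in 25mM KPO4 during 60 min at 37C with regenerated NADPH. Values normalized to 57uM sulphaphenazole as complete inhibition.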

The nature of experiment [4]: NCATS anti-infectives library activity on the primary C. elegans qHTS viability assay (AID 1745855; calls by dose curve). Particulars: C. elegans worm area imaging, day 7; series mostly up to 41.8 µM. In short, it runs like this: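 Titration-based screen in worms: eggs hatched overnight in M9, L1 larvae fed TOP10 capsules in S medium with compound, incubated 21 °C for 7 days; fluorescent objects gated by size and intensity at days 0, 3 and 7.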

Experiment [5] can be described thus: qHTS for Inhibitors of Ubiquitin-specific Protease USP2a Using CHOP2 as the Reporter: K633 Counterscreen (AID 652168). The settings on record: No-enzyme DiUb K48 IQF substrate fluorescence interference, kinetic; series mostly up to 57.5 µM. In short, it runs like this: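 Detection-system control: fluorescence of K48-linked DiUb-4IQF substrate (100 nM as added) tracked over time, Ex 525/Em 598, with pinned compounds and no enzyme, in pH 8 Tris buffer containing beta-mercaptoethanol and 0.05% Chaps.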

A short description of experiment [6]: qHTS for Inhibitors of Ubiquitin-specific Protease USP2a Using CHOP2 as the Reporter: Cytotox Assay (AID 652170).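 Further: HCT116 human colon cancer cells at 600 per well; nearly all actives have a fitted effect of over 70% in size.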 The settings on record: HCT116 viability, CellTiter-Glo luminescence, 72 h; series mostly up to 46.1 µM. In outline:
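Cytotoxicity read as ATP luminescence (CellTiter-Glo) after 72 hr compound treatment at 37 deg C. Cells: HCT116, 600/well in DMEM plus 10% FBS. Normalization between DMSO-treated cells and cell-free wells.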

Experiment [7] has as its target Ubiquitin carboxyl-terminal hydrolase 2 (Homo sapiens) (UniProt O75604). The experiment can be described thus: qHTS for Inhibitors of Ubiquitin-specific Protease USP2a Using CHOP2 as the Reporter: K484 Substrate (AID 652173).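 Further: cleavage of internally quenched K48 di-ubiquitin substrate measured as rising fluorescence over time; potency means the concentration at half of the fitted maximal effect; nearly all actives have a fitted effect of over 70% in size.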 The settings on record: USP2 cleavage of DiUb K48 IQF substrate, fluorescence. In outline:
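Kinetic fluorescence (Ex 525/Em 598) tracked cleavage of an internally quenched K48 di-ubiquitin substrate, added as a 100 nM solution. The enzyme was added as a 5 nM USP2 solution before compound pinning, with no-enzyme controls. Buffer: Tris pH 8, beta-mercaptoethanol, CHAPS.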

Structures are written as SMILES. Results filed as inconclusive are left out. Calls of active or inactive are those of the source. Unless noted, the call rests on the fitted dose curve; in most records, active means well fitted curve in the direction sought with a large enough effect; inconclusive means small, poorly fitted or top-dose-only effect, or another doubt; inactive means no such curve, though single readings can be large; an effect the other way counts as inactive or inconclusive.

Chain of Cytochrome P450 2D6 (Homo sapiens) (P10635 whole entry, looked up): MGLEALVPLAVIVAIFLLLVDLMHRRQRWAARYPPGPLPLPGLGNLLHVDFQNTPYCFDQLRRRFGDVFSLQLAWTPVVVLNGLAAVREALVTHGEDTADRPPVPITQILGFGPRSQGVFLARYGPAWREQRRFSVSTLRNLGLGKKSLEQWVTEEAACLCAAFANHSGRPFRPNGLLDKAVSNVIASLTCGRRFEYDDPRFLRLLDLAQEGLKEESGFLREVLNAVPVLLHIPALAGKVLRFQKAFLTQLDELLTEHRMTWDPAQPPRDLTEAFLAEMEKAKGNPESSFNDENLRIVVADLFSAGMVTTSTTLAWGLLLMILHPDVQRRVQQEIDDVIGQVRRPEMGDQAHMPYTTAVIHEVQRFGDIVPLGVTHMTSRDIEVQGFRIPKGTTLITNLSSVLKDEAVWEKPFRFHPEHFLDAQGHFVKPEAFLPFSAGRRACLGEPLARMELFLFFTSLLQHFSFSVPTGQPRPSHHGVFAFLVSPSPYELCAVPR
Chain of Cytochrome P450 2C9 (Homo sapiens) (P11712 whole entry, looked up): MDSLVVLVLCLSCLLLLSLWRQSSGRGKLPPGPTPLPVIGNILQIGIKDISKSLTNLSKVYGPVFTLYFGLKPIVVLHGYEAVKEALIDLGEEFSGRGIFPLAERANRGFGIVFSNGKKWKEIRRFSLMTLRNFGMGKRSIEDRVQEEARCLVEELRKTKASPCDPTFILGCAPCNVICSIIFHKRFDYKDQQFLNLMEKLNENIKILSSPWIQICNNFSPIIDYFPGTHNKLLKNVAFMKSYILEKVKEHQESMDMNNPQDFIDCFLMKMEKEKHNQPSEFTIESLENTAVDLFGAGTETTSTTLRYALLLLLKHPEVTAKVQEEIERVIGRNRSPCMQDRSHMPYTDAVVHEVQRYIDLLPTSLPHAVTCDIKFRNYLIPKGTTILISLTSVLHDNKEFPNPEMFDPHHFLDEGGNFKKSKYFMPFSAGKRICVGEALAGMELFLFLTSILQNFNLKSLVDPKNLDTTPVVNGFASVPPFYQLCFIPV
Chain of Ubiquitin carboxyl-terminal hydrolase 2 (Homo sapiens) (O75604 whole entry, looked up): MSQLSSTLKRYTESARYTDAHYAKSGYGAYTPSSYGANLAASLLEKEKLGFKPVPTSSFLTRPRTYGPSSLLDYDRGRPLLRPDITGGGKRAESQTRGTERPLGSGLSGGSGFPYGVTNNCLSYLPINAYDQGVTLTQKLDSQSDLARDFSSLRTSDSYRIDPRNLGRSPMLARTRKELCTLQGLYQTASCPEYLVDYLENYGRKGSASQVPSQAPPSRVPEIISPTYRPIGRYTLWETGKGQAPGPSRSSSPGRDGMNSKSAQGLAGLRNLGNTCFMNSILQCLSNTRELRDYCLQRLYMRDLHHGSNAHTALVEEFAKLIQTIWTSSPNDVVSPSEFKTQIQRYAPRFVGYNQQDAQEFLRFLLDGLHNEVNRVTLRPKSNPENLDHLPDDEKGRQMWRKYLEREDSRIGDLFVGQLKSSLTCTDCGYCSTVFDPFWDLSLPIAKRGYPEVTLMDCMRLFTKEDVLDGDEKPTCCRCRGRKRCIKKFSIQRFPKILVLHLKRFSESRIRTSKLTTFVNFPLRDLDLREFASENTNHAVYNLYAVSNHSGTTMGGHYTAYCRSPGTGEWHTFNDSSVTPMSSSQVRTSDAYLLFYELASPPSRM
Chain of Rap guanine nucleotide exchange factor 3 (Homo sapiens) (O95398 whole entry, looked up): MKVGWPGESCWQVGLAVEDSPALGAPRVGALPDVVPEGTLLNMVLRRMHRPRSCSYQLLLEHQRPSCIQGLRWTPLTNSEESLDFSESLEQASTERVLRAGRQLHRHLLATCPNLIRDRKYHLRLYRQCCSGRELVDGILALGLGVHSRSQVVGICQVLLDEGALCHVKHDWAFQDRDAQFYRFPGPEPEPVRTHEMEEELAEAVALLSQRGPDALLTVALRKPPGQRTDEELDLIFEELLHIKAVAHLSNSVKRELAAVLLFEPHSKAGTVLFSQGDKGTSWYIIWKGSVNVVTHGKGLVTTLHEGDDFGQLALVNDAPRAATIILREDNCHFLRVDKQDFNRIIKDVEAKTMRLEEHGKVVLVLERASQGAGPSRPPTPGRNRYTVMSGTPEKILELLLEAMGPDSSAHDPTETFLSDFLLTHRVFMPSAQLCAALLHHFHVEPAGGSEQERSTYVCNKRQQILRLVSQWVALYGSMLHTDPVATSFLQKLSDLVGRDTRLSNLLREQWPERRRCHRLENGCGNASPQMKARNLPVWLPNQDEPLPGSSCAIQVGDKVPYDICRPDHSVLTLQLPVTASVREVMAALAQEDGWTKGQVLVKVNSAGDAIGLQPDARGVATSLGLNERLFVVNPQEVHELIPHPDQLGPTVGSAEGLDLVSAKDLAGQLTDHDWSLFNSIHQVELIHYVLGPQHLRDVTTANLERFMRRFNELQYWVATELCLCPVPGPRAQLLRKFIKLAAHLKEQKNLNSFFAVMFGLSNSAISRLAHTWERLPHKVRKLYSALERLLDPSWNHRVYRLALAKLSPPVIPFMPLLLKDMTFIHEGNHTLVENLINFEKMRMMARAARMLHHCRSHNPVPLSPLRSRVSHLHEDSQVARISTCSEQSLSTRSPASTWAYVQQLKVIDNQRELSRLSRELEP

For the compound `COc1cc(/C=C(\C#N)C(N)=O)cc(CSc2nc3ccccc3s2)c1O`, the Potency in experiment [1] is 0.0251 µM (active). With `C#C[C@]1(OC(C)=O)CC[C@H]2[C@@H]3CCC4=CC(=O)CC[C@@H]4[C@H]3CC[C@@]21C`, the Potency entry in experiment [2] is “inactive”. For the compound `Cc1nc2c(O)cccc2c(=O)[nH]1`, in experiment [3], the Potency was 3.98 µM (active). The Potency result in experiment [4] was “inactive”. For the compound `O=C(Nc1ccc(S(=O)(=O)Nc2nccs2)cc1)c1cc(-c2ccccc2)nc2ccccc12`, the compound was classed as inactive in experiment [5] and in experiment [6]. The Potency in experiment [7] is 1.37 µM (active).

Source of the values: PubChem BioAssay (NCATS).
